Source: PubChem (National Center for Advancing Translational Sciences (NCATS))
SMN2 splice enh: SMN2 splice variant enhancement; HEK293 SMN2-luciferase splicing reporter, luminescence, 30-36 h; Potency, µM (highest dose often 46.1 µM), without a hit: at the highest dose activity change, positive = activation, most hits filed as activators; actives 2.8% (n = 210,000); AID 1458; also: % of control where 0% means no effect; nearly all actives have a fitted effect of over 55% in size
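HEK293 cells carry an SMN2 […]–luciferase reporter in which exon 7 inclusion puts luciferase in frame. Cells were plated 10-12 h before compound addition, then incubated 30-36 h at 37C. ONE-Glo luminescence was read; sodium butyrate at 4.5 mM final served as control.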
KinaseGlo FLuc: Kinase-Glo luciferase inhibition (counter-screen); Q27757; Kinase-Glo luciferase, ATP luminescence, 8 min; Potency, µM (highest dose often 38.3 µM), without a hit: at the highest dose activity change, negative = inhibition, usual class: inhibitors; actives 0.28% (n = 200,000); AID 1379; also: % is scaled to controls: 0 for no effect and ±100 for the full control effect; nearly all actives have a fitted effect of over 60% in size
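Inhibition of Kinase-Glo luciferase light generation was assessed at 10 uM ATP in pH 7.2 imidazole buffer, with luminescence measured after eight minutes at ambient temperature.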
NPC1 promoter act: activators of NPC1 promoter; actives 2.4% (n = 320,000); Huh7 NPC1 promoter luciferase reporter, 24 h; AID 485313; Potency, µM (titrated, usually from 9.22 µM), for the others: at the top dose activation, actives largely listed as activators; also: % of control where 0% means no effect; nearly all actives have a fitted effect of over 60% in size
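Quantitative HTS used a cell-based reporter: Huh7 cells stably bearing the NPC1 promoter upstream of luciferase were treated with compounds for 24 h, and promoter activation was read as luminescence.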
Rab9 prom act: Rab9 promoter activation; Huh7 Rab9 promoter-luciferase reporter, luminescence, 24 h; Potency, µM (doses to about 9.22 µM), without a hit: top-dose activation, negative = inhibition, usual class: activators; actives 2.8% (n = 320,000); also: % of control where 0% means no effect; nearly all actives have a fitted effect of over 60% in size
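Stable Rab9-luc Huh7, 1500 cells/well, 2 h settle; cmpd in DMSO, 24 h, 37 °C/5% CO2; luciferase reagent 10 min RT; luminescence.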
FLuc counter: firefly luciferase modulation, counter-screen for miR-21 project. P08659. purified FLuc, Km substrates, luminescence inhibition. Potency, µM (doses to about 57.5 µM), for inactives: at the highest dose activity change, negative = inhibition, hits mostly inhibitors. actives 6.9% (n = 360,000);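 also: plate controls were vehicle for no effect and reference inhibitor for full effect; nearly all actives have a fitted effect of over 55% in size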
Target sequence (P08659 whole entry, looked up): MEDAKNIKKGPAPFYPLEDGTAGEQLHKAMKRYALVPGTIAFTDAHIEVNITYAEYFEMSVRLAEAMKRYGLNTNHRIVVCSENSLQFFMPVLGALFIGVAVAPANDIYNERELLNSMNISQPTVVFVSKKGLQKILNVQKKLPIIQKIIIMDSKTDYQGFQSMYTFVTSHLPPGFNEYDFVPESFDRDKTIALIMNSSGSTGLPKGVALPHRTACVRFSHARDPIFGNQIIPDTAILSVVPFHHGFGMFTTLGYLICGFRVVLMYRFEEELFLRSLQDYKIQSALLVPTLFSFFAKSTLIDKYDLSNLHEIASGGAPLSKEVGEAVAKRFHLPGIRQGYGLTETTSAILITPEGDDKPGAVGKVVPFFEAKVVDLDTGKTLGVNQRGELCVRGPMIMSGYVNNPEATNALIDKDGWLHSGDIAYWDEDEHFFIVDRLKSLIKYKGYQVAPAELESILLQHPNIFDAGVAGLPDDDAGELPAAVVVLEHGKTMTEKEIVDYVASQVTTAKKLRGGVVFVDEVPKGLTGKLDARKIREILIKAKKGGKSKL
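Purified P. pyralis luciferase (10nM final) with 10uM D-luciferin and 10uM ATP (Km levels) in 50mM Tris acetate pH 7.5, 10mM Mg acetate, 0.01% Tween-20, 0.05% BSA; qHTS 6-point titration, ~60 µM downward; luminescence read.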
ELG1 genotox: induces genotoxicity in HEK293T cells with luciferase-tagged ELG1; HEK293T ELG1-luciferase reporter, luminescence, 16 h; Potency, µM (doses to about 46 µM), without a hit: top-dose activity change, positive = activation, actives largely listed as activators; actives 1.3% (n = 330,000); also: % of control where 0% means no effect; nearly all actives have a fitted effect of over 60% in size
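Reporter readout depends on ELG1 protein level, which increases with genetic stress. After 16 hr compound exposure at 37 °C, luciferase activity was quantified using ONE-Glo.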
Numbers without * were called inactive; ? = inconclusive; / = no result given; [ ] = another dose, or the depositor's remark. The list is not random: actives were taken first. Their share in the collection is about 7.3%. Calls follow the shape of the dose curve; as a rule, active = well fitted curve in the direction sought with a large enough effect; inconclusive = small, poorly fitted or top-dose-only effect, or another doubt; inactive = no such curve, though single readings can be large; an effect the other way counts as inactive or inconclusive. Potency is read from the fitted curve at half-maximal effect.

SMILES	SMN2 splice enh	KinaseGlo FLuc	NPC1 promoter act	Rab9 prom act	FLuc counter	ELG1 genotox
CC(Oc1ccccc1)C(=O)OCc1cc(=O)n2nc(C(C)C)sc2n1 (stereo not drawn)	/	/	/	/	-5%	/
CCNC(=S)NNC(=O)c1cc(-c2cccnc2)nc2ccccc12	13%	?	-3%	3%	9.5µM*	3%
COc1ccccc1N1CCN(CCCNC(=O)c2nnc(Cc3c(F)cccc3Cl)o2)CC1	-26%	/	/	/	2%	/
Fc1ccccc1-c1nc(-c2ccccc2)no1	11µM*	?	3.5µM*	2.8µM*	0.6µM*	?
CCOC(=O)c1c(S(=O)(=O)NCC(=O)Nc2ccc(F)cc2C)c(C)n(C)c1C	/	/	/	/	-1%	/
O=C1/C(=C/c2ccc(O)cc2)COc2ccccc21	/	/	0%	-2%	0.76µM*	10µM*
CCN(C(=O)c1cc(S(=O)(=O)N2CCc3ccccc32)cn1C)c1cccc(C)c1	/	/	/	/	-3%	/
COc1cccc(C(=O)Nc2ccc(NC(C)=O)cc2)c1	17%	-7%	15%	27%	?	?
COc1ccc(CNC(=O)CCC2N=C3c4ccccc4N=C(SCc4ccc(F)cc4)N3C2=O)cc1 (stereo not drawn)	/	/	/	/	-8%	/
Cc1ccc(SCN2CCCCC2)cc1 (tested in a mixture with another compound)	-6%[9.22 µM]	-6%[7.66 µM]	/	/	/	/
Clc1ccc2c(c1)-n1cc(-c3ccccc3)nc1CO2	?	/	/	/	21µM*	/
Cc1nc2ccc(N=NC3=C(O)CC(C)(C)CC3=O)cc2s1	?	-5%	-2%	2%	4.3µM*	?
CCc1ccc(NC(=O)/C(C#N)=C/c2cc3ccc(C)cc3nc2N2CCOCC2)cc1	-28%	-2%	-2%	-6%	-1%	6%
Cc1cc(C(=O)COC(=O)c2n[nH]c3ccccc23)c(C)n1C	2.8µM*	-7%	2.8µM*	0.5µM*	1.3µM*	1.2µM*
CCOc1ccc(C(=O)Nc2ccc3c(c2)OCCO3)cc1	/	/	0.5µM*	0.4µM*	2.1µM*	2.3µM*
CC1=NOC(=O)/C1=C/c1ccc(-c2ccc(Cl)cc2)o1	-16%	13%	-3%	-4%	8.5µM*	-13%
Cc1nn(-c2ccccc2)c(OC(=O)c2ccccc2)c1S(=O)(=O)c1ccccc1	2%	/	/	/	?	/
CCOc1cc(/C=N/NC(=O)c2cc3c(ccc4ccccc43)o2)ccc1O	/	/	3%	2%	?	-16%
C/C(=N/N=C1/NC(=O)CC(C(=O)O)S1)c1ccccc1 (stereo not drawn)	-13%	1%	-3%	-1%	-4%	0%
Cc1ccc(-c2csc(Cc3nc(-c4cc5ccccc5oc4=O)cs3)n2)cc1	-72%	-7%	-16%	-20%	1%	-3%
NC(=S)N/N=C/c1ccc(-c2ccc(SC(F)F)cc2)o1	/	/	0%	0%	24µM*	-4%
O=C(COc1ccccc1)OCc1csc(Nc2ccccc2)n1	11%	-3%	2%	0%	?	-2%
NC(=O)C1CCN(c2nc(-c3cc4ccccc4o3)cs2)CC1	/	/	?	?	11µM*	4%
Cc1cccc2sc(NC(=O)C3CCCO3)nc12 (stereo not drawn)	20µM*	-6%	?	?	?	?
CCC(=O)C1CCCN(C(=O)c2ccc3nc(-c4cccc(OC)c4)oc3c2)C1 (stereo not drawn)	/	/	1.4µM*	1.6µM*	8.5µM*	?
COC(=O)c1sccc1NC(=O)Nc1cccc([N+](=O)[O-])c1	/	/	-2%	12%	6.7µM*	7%
CC(C)(C)c1ccc(C(=O)O/N=C(\N)c2ccccc2)cc1	/	/	-16%	-12%	0.76µM*	?
COc1cccc(CNCc2c(C(=O)O)c(C)n(Cc3ccc(F)cc3Cl)c2C)c1OC	-9%	/	/	/	-3%	/
CC(=O)Nc1cc(C)c2nc(NC(C)=O)sc2c1	/	/	24%	26%	?	?
Cc1ccc2nc(-c3ccccc3)cc(C(=O)N(C)CC(=O)Nc3ccccc3Br)c2c1	/	/	1%	-1%	17µM*	-10%
